Consider 40 compounds from PubChem BioAssay (Tox21).

“And” between values parts separate entries of the source, which are not always exact repeats. Identical values can stand only once. Records with an inconclusive call do not appear. Entries that show only a call come without a potency. The source made the active and inactive calls. Calls follow the shape of the full dose curve.
Potency is read from the fitted curve at half-maximal effect.

A short description of this test: qHTS assay for small molecule agonists of the antioxidant response element (ARE) signaling pathway - cell viability counter screen (AID 743203). Also: nearly all actives have a fitted effect of over 55% in size. The note with it: ARE-bla HepG2 viability, CellTiter-Glo luminescence, 16 h; series mostly up to 73.3 µM. An excerpt: National Center for Advancing Translational Sciences [NCATS]
NIH Chemical Genomics Center [NCGC]
U.S. Environmental Protection Agency [EPA]
National Institutes of Environmental Health Sciences [NIEHS]
National Toxicology Program [NTP]
U.S. Food and Drug Administration [FDA]
Oxidative stress has been implicated in the pathogenesis of a variety of diseases ranging from cancer to neurodegeneration. The antioxidant response element (ARE) signaling pathway plays an important role in the amelioration of oxidative stress. The CellSensor ARE-bla HepG2 cell line (Invitrogen) can be used for analyzing the Nrf2/antioxidant response signaling pathway. Nrf2 (NF-E2-related factor 2) and Nrf1 are transcription factors that bind to AREs and activate these genes. The CellSensor ARE-bla Hep G2 cell line contains a beta-lactamase reporter gene under control of the Antioxidant Response Element (ARE) stably integrated into HepG2 cells. The activation of the report gene under culture conditions can be detected by fluorescence intensity. This cell line has been used to screen the Tox21 10K compound library to identify agonists that induce oxidative stress. The cytotoxicity of the Tox21 compound library against the ARE-bla cell line was tested in parallel by measuring the cell viability using CellTiter-Glo assay (Promega, Madison, WI) in the same wells.
Tox21 Assay Protocol Summary:
ARE-bla HepG2 cells were dispensed at 2,000 cells/5 ul/well in 1536-well white wall/solid bottom plates using a Multidrop Combi (ThermoFisher Scientific, Waltham, MA) dispenser. After the assay plates were incubated at 37C/5% CO2 for 5 hrs, 23 nL of compounds dissolved in DMSO, positive controls or DMSO only was transferred to the assay plate by a pintool work station (Kalypsys, San Diego, CA). The plates were incubated at 37C/5% CO2 for 16 hrs, followed by addition of 4 ul/well of CellTiter-Glo reagent into the assay plates using a Flying Reagent Dispenser (Aurora Discovery, San Diego, CA). After 30 min incubation at room temperature, the luminescence intensity in the assay plates was measured using a ViewLux (PerkinElmer, Shelton, CT) plate reader.
(In general: In qHTS, concentration-response curves come from the screen itself.)
For the compound `O=[N+]([O-])c1ccc(Cl)c([N+](=O)[O-])c1`, the Potency was 12.4 µM (active) and 6.86 µM (active).
Turning to `CCCCOCCOC(C)=O`, the Potency result was “inactive”.
For the compound `Clc1cccc(C(Cl)(Cl)Cl)n1`, the Potency result is “inactive”.
For `Cc1ccc([N+](=O)[O-])cc1` the value was “inactive”; for `COc1ccc(C=O)cc1OC`, “inactive”.
For the compound `C[C@]12CC[C@H]3[C@@H](CCC4=CC(=O)CC[C@@H]43)[C@@H]1CC[C@@H]2O`, the Potency result is “inactive”.
As to `C=CC(Cl)CCl` (stereo not given), the Potency entry was “inactive”.
Next, `O=C(O)c1nn(Cc2ccc(Cl)cc2Cl)c2ccccc12`: “inactive”; `Cc1cc(Cl)ccc1N=CN(C)C`: “inactive”; `CC1(C)Cc2cccc(O)c2O1`: “inactive”.
For `C[N+](C)(C)CC(=O)[O-]` the value was “inactive”; for `OC(c1ccc(Cl)cc1)(c1cncnc1)c1ccccc1Cl` (stereo not given), “inactive”; for `C=C(C)C#N`, “inactive”.
Consider `N#CC(c1ccccc1)c1ccccc1`, for which the Potency entry was “inactive”.
For `NN=C(N)N` the value was “inactive”; for `CCCCC(C#N)(Cn1cncn1)c1ccc(Cl)cc1` (stereo not given), “inactive”.
For the compound `CSc1nc(NC(C)C)nc(NC(C)C)n1`, the Potency entry was “inactive”.
Next, `O=C1CCCO1`: “inactive”.
Turning to `CC(C)(c1ccc(OCC2CO2)cc1)c1ccc(OCC2CO2)cc1` (stereo not given), the Potency result was “inactive”.
On to `Cl`, for which the Potency entry was “inactive”.
For `Clc1ccc(C(Cl)(Cl)Cl)cc1` the value was “inactive”; for `CCOP(=O)(OCC)OCC`, “inactive”.
As to `O=S(=O)(O)C(F)(F)C(F)(F)C(F)(F)C(F)(F)C(F)(F)C(F)(F)C(F)(F)C(F)(F)F`, the Potency is 27.3 µM (active).
Take `CC[n+]1c(-c2ccccc2)c2cc(N)ccc2c2ccc(N)cc21`: the Potency result is “inactive”.
Next, `CCC/C=N/O`: “inactive”; `CCOP(=S)(OCC)OP(=S)(OCC)OCC`: “inactive”; `C[N+](C)(C)CC(=O)O`: “inactive”.
Next, `COP(=S)(OC)SCn1nnc2ccccc2c1=O`: “inactive”; `O=C(O)CF`: “inactive”.
Next, `O=C1C(Cl)=C(Cl)C(=O)c2ccccc21`: 68.8 µM (active) and 21.7 µM (active).
Take `CCOP(=S)(OCC)SCSC(C)(C)C`: the Potency result is “inactive”.
With `ClCC(Cl)CCl`, the Potency entry is “inactive”.
Regarding `CCOC(=O)c1ccccc1N`, the Potency entry is “inactive”.
For `N#Cc1cccnc1` the value was “inactive”; for `CCNc1nc(Cl)nc(NC(C)(C)C#N)n1`, “inactive”; for `O=NN(c1ccccc1)c1ccccc1`, “inactive”.
`CC1CC(=O)O1` (stereo not given): the Potency result was “inactive”.
Next, `N#CCCCCC#N`: “inactive”.
Next, `COP(=O)(NC(C)=O)SC` (stereo not given): “inactive”; `N#Cc1c(Cl)c(Cl)c(Cl)c(C#N)c1Cl`: 10.7 µM (active) and 3.86 µM (active).
